This passage reports AC50 and activity, negative = inhibition results from PubChem BioAssay AID1851 (National Center for Advancing Translational Sciences (NCATS), 2009).

Several values for one entry are separate records, joined by “and”; a condition that tells them apart may be missing. Equal entries are not always repeated. Screen size: about 16,000 compounds; about 2,600 (16%) were called active. Roughly 20% stayed inconclusive and do not appear here. The list is a sample of the results. Unmarked numbers belong to inactive results. The call rests on the fitted dose curve; in most records, active means well fitted curve in the direction sought with a large enough effect; inconclusive means small, poorly fitted or top-dose-only effect, or effect the other way; inactive means no such curve, though single readings can be large or run the other way.
On the % scale 0 is the no-effect control and ±100 the full control effect.

Chain of Cytochrome P450 2D6 (Homo sapiens) (P10635 whole entry, looked up): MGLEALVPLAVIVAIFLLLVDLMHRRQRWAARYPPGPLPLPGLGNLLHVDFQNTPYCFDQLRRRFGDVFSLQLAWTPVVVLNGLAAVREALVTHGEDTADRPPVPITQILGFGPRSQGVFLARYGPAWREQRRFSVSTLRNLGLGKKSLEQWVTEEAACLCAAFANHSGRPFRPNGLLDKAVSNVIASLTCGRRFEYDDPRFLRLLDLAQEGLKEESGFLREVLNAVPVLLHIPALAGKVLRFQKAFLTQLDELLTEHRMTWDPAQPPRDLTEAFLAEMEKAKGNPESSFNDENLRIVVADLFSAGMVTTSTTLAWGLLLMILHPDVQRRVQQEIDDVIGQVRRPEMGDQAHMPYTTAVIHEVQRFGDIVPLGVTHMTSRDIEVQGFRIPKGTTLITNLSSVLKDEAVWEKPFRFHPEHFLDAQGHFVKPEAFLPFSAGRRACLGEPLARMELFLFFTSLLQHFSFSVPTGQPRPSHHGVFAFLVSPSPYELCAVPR

This experiment concerns the target Cytochrome P450 2D6 (Homo sapiens) (UniProt P10635). The experiment is described as follows: Cytochrome panel assay with activity outcomes. The conditions noted are these: recombinant CYP, pro-luciferin dealkylation, luminescence, p450-cyp2d6; series mostly up to 57.1 µM.
As a reminder, the AC50 is the midpoint of the concentration-response curve, whichever way the signal moves. As to `COc1cccc(Cn2c(=O)c(-c3cn(C)c4ccccc34)nc3cnc(OC)nc32)c1`, the AC50 result was “inactive”.

For the compound `CCCCOC(=O)c1cc2c(cn1)[nH]c1ccccc12`, the AC50 entry was “inactive”.

As for `Cc1cnc2cc(Cl)ccc2c1SCC(=O)O`, the activity, negative = inhibition is 8.22% [at 11.4 µM].

For the compound `COC(=O)[C@H]1C[C@@H]1[C@H](NC(=O)Oc1ccc(F)cc1)c1ccccc1`, the AC50 result is “inactive”.

In the case of `N#Cc1cccc(-c2nc(NCc3ccccc3)c3ccccc3n2)c1`, the AC50 was 10 µM (active).

`O=C1[C@H]2[C@H]3[C@H](O)[C@H](O)C/C(=N/OC[C@@H](O)COCc4ccco4)[C@@H]3CC[C@@H]2C(=O)N1Cc1ccc2c(c1)OCO2`: the activity, negative = inhibition was 0.398% [at 11.4 µM].

Consider `NNC(=O)CCc1ccc2ccc3ccccc3c2c1`, for which the AC50 was 1.58 µM (active).

Regarding `Cc1cccc(CNc2ncncc2-c2ccccc2Cl)c1`, the AC50 is 2 µM (active).

As for `COCCn1c(=O)c(C)nc2cnc(Nc3cccc(OC)c3)nc21`, the AC50 result was “inactive”.

Regarding `CON1C(=O)C(=O)N(OC)C2CCCCC21` (stereo unspecified), the AC50 result was “inactive”.

`CC(C)=NNc1ncnc2nc[nH]c12`: the activity, negative = inhibition was 12.8% [at 11.4 µM].

As to `Cc1nc(NC(=O)c2ccccc2)sc1-c1csc(Nc2cccc(Cl)c2)n1`, the AC50 was 10 µM (active).

On to `CC(=O)OCC1=C(C(=O)O)N2C(=O)[C@@H](NC(=O)Cc3cccs3)[C@@H]2SC1`, for which the AC50 entry was “inactive”.

`N=C1SCC(=O)N1c1nc(-c2ccccc2)cs1`: the AC50 entry is “inactive”.

For the compound `COc1ccc(-c2nc3cnc(N(C)C)nc3n(Cc3cccs3)c2=O)cc1`, the AC50 result was “inactive”.

Turning to `O=c1cc(N2CCC(Cc3ccccc3)CC2)[nH]c(=O)n1C1CCCCC1`, the AC50 result was “inactive”.

Turning to `Cc1ccc(COn2c(-c3ccc(Cl)cc3)nc3ccc([N+](=O)[O-])cc32)cc1`, the AC50 result is “inactive”.

As to `Cc1ccc(S(=O)(=O)NCC(=O)N(CC(=O)NCc2ccco2)Cc2cccs2)cc1`, the AC50 was 3.98 µM (active).

As to `CCn1c(SCC(=O)NC(=O)NCc2ccco2)nnc1-c1cccs1`, the AC50 entry was “inactive”.

`O=C(C/C=N/OCc1ccc(F)cc1Cl)c1cnc(-c2ccccc2)s1`: the AC50 result is “inactive”.

Regarding `Nc1nc2c(c(=O)[nH]1)N(C=O)[C@H](CNc1ccc(C(=O)N[C@@H](CCC(=O)O)C(=O)O)cc1)CN2`, the activity, negative = inhibition was 2.81% [at 25.6 µM].

Take `Cn1cc(-c2nc3cnc(Oc4cccc(Cl)c4)nc3n(CCC#N)c2=O)c2ccccc21`: the AC50 entry is “inactive”.

Regarding `CCN(CC)CCCCCCCCOC(=O)c1cc(OC)c(OC)c(OC)c1`, the AC50 was 31.6 µM (active).

Turning to `COc1ccc(-c2nn(-c3ccccc3)cc2/C=N/NC(=O)c2ccc(Br)o2)cc1`, the AC50 entry was “inactive”.

In the case of `Cc1cc(C)nc(NC(=O)c2cccc([N+](=O)[O-])c2C)n1`, the AC50 result was “inactive”.

As to `Cc1ccc(S(=O)(=O)N(C)CC(=O)O/N=C(\N)c2ccccn2)cc1`, the AC50 entry was “inactive”.

Consider `COc1cc(NC(=S)NC(=O)c2c(OC)cccc2OC)ccc1NC(=O)c1cccs1`, for which the AC50 result is “inactive”.

As for `Cc1ccc(OCC(=O)Nc2ccccc2-c2ccccc2)cc1`, the AC50 entry was “inactive”.

Regarding `O=C1CCC(c2ccccc2)(c2ccccc2)CC1`, the activity, negative = inhibition is 9.99% [at 11.4 µM].

In the case of `COc1ccccc1NC(=O)C(C/C=C(\C)Cl)C(C)=O` (stereo unspecified), the AC50 entry is “inactive”.

Regarding `CNC(=S)N1CCN(c2ccccc2OC)CC1`, the AC50 result is “inactive”.

Regarding `COc1ccccc1NC(=O)N1CCCC1C(=O)NCc1ccc2c(c1)OCO2` (stereo unspecified), the AC50 was 14.1 µM (active).

As to `N=C(N)SCCN`, the AC50 result was “inactive”.

For the compound `N#Cc1c(-c2ccccc2)nc(-c2ccccc2)[nH]c1=O`, the AC50 result is “inactive”.

For `COc1ccc(-n2c(-c3ccccc3)nc(=S)c3c2CCCC3)cc1`, the AC50 entry is “inactive”.

For the compound `CCc1ccc(CN(C(=O)c2cc3ccccc3oc2=O)C2CCS(=O)(=O)C2)cc1` (stereo unspecified), the AC50 entry was “inactive”.

Turning to `O=C(Nc1cccc(F)c1)N1CC[C@@]2(CCCNC2)C1`, the AC50 entry was “inactive”.

On to `O=c1c2c(-c3cccs3)csc2[nH]c(=S)n1-c1ccccc1`, for which the AC50 result is “inactive”.

For `NCCCC(=O)O`, the AC50 entry was “inactive”.

As for `O=C(c1ccccc1)c1nc2ccccc2n(CCCn2c(=O)c(C(=O)c3ccccc3)nc3ccccc32)c1=O`, the AC50 entry is “inactive”.

Regarding `C/C(CCN1CCc2nc(-c3ccccc3)c(-c3ccccc3)cc2C1)=N\O[C@@H](C)c1cn([C@H](CO)Cc2ccccc2)nn1`, the activity, negative = inhibition was -8.59% [at 11.4 µM] and -16.7% [at 11.4 µM].

Turning to `O=C1CCC(c2ccc(-n3ccnc3)cc2)=NN1`, the AC50 was 2.51 µM (active).

With `CCOC(=O)N1CCN(C(=O)CCn2nc(-c3ccccc3)ccc2=O)CC1`, the AC50 entry is “inactive”.

In the case of `CSc1ccc(NC(=O)NCCCN2CCN(c3ccccc3F)CC2)cc1`, the AC50 is 3.55 µM (active).

Consider `CCCC(=O)Nc1nnc(SCC(=O)NCc2cccs2)s1`, for which the AC50 result is “inactive”.

As for `C#C[C@@]1(OC(C)=O)CC[C@@H]2[C@@H]3CCC4=C[C@@H](OC(C)=O)CC[C@H]4[C@H]3CC[C@]21C`, the AC50 entry was “inactive”.

With `CC(C)(C)c1nnc(NC(=O)c2cc(-c3ccccc3)nc3ccccc23)s1`, the AC50 result is “inactive”.

Regarding `CCOc1ccc(-c2cc(CCCC(=O)Nc3cc(OC)ccc3OC)no2)cc1`, the AC50 entry was “inactive”.

As to `COc1ccccc1CNc1ncnc2ccc(-c3ccccc3CN(C)C)cc12`, the AC50 was 2.51 µM (active).

Turning to `CCCOc1ccc(-c2nc(N)n[nH]2)cc1`, the AC50 result is “inactive”.

As to `COc1ccc(OC)c(C2CC(=O)C3=C(C2)NC(=O)CC3c2ccc(O)c(OC)c2)c1` (stereo unspecified), the AC50 result was “inactive”.

On to `C[N+]1(C)CCc2cc3c(cc2[C@@H]1[C@@H]1C(=O)Oc2c1ccc1c2OCO1)OCO3`, for which the AC50 is 12.6 µM (active).

In the case of `CNc1cc(N2CCCCCC2)ccc1[N+](=O)[O-]`, the AC50 entry is “inactive”.

In the case of `Clc1ccccc1CSc1nnc(-c2ccncc2)o1`, the AC50 is 2 µM (active).

In the case of `Cc1ccc(S(=O)(=O)c2c(C)nn(C(C)(C)C)c2OC(=O)c2cccs2)cc1`, the AC50 entry is “inactive”.

`COc1ccc(CNc2ccnc(-c3ccccc3OC)n2)c(OC)c1`: the AC50 was 3.98 µM (active).

On to `C[C@@H](CSC(=N)N)C(N)=O`, for which the activity, negative = inhibition was 4.14% [at 11.4 µM].

Turning to `CC/C=C\CC[C@H](OC(=O)c1ccc(Br)cc1)C1=CCCCC1=O`, the activity, negative = inhibition is -1.66% [at 11.4 µM].

As to `CN(C)c1ncc2nc(-c3ccccc3)c(=O)n(C3CC3)c2n1`, the AC50 entry is “inactive”.

For `NC(=O)c1ccc(C2SCC(=O)N2Cc2ccccc2)cc1` (stereo unspecified), the AC50 entry was “inactive”.

Consider `Cc1onc(C(=O)/C=C/N(C)C)c1C(=O)Nc1nccs1`, for which the AC50 result is “inactive”.
